This is an account of results in PubChem BioAssay (Tox21).

The target of assay [1] is Retinoic acid receptor RXR-alpha (Homo sapiens) (UniProt P19793). As to the kind of experiment: qHTS assay to identify small molecule agonists of the RXR signaling pathway (AID 1159527; calls by dose curve; further: nearly all actives have a fitted effect of over 35% in size; further: potency means the concentration at half of the fitted maximal effect). As to conditions: HEK293T RXRa-UAS-bla, beta-lactamase ratio, 16 h; series mostly up to 76.8 µM. The essentials:
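qHTS of the Tox21 10K library in GeneBLAzer RXR-alpha HEK 293T cells carrying a beta-lactamase reporter […]; 16 hr treatment, 9-cis retinoic acid as agonist control, FRET read-out.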
On the technique in general: In qHTS, concentration-response curves come from the screen itself.

The nature of assay [2]: qHTS assay to identify small molecule agonists of the RXR signaling pathway - cell viability counter screen (AID 1159529). Further: nearly all actives have a fitted effect of over 50% in size. As to conditions: RXR-alpha-bla HEK293T viability, CellTiter-Glo, 16 h; series mostly up to 76.8 µM. Summed up:
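Cell viability is measured by CellTiter-Glo luminescence, 30 min at room temperature, in wells already read for beta-lactamase. Engineered HEK 293T cells (RXR-alpha-UAS-bla) are dosed 16 hr at 37 C. Tetraoctyl ammonium bromide serves as positive control.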

The nature of assay [3]: qHTS assay to identify small molecule antagonists of the retinoid acid receptor (RAR) signaling pathway - cell viability counter screen (AID 1159551). Further: nearly all actives have a fitted effect of over 35% in size. The following applies: C3RL4 cells viability, ATP luminescence (CellTiter-Glo), 6 h; series mostly up to 92.4 µM. Summed up: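 Cytotoxicity counter screen in C3RL4 cells: 6 h compound exposure with 1 uM retinol (final), viability from cellular ATP by luminescence.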

Assay [4] in a line: qHTS assay to identify small molecule antagonists of the retinoic acid receptor (RAR) signaling pathway (AID 1159552; further: nearly all actives have a fitted effect of over 50% in size). The following applies: C3RL4 RARE luciferase reporter, retinol-stimulated, 6 h; series mostly up to 92.4 µM. The essentials: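 Quantitative HTS in C3RL4 RARE-luciferase reporter cells. Compounds were added with 1 uM (final) retinol; luminescence was read after 6 hr.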

Assay [5] is described as follows: qHTS assay to identify small molecule agonists of the retinoic acid receptor (RAR) signaling pathway (AID 1159553). Further: potency means the concentration at half of the fitted maximal effect. As to conditions: C3RL4 RARE luciferase reporter, agonist, 6 h; series mostly up to 73.3 µM. Summed up:
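Agonist activity was scored in C3RL4 cells bearing a retinoic acid response element luciferase construct. Cells were treated with compounds for 6 hr at 37 C, and luciferase signal was measured as luminescence.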

Records with an inconclusive call do not appear. The source made the active and inactive calls. Unless noted, the call rests on the fitted dose curve; in most records, active means well fitted curve in the direction sought with a large enough effect in the repeat runs; inconclusive means weak or mixed curves; inactive means no such curve, though single readings can be large; an effect the other way counts as inactive or inconclusive.

Retinoic acid receptor RXR-alpha (Homo sapiens), sequence (P19793 whole entry, looked up): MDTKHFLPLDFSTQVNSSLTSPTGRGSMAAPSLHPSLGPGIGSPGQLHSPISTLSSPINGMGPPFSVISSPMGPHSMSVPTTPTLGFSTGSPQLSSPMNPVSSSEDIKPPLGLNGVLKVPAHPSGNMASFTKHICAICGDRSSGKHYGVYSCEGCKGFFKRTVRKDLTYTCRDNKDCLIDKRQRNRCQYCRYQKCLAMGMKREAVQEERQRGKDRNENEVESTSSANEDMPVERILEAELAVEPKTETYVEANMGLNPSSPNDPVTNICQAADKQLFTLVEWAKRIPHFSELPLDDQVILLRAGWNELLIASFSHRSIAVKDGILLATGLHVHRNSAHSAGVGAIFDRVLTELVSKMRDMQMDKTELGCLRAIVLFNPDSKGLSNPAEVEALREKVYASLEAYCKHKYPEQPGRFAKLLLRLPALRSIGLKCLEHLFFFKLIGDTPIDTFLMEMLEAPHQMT

With `CCOc1ccc(OCC)c(Cl)c1`, the Potency entry in assay [1], in assay [2], in assay [4] and in assay [5] was “inactive” throughout. The compound was called inactive in assay [3].

As to `CCN(CC)C(=O)N(CC)CC`, the Potency result in assay [1], in assay [2], in assay [4] and in assay [5] was “inactive” each time. In assay [3], the result was inactive.

In the case of `O=C(O[C@@H](C(=O)O)[C@@H](OC(=O)c1ccccc1)C(=O)O)c1ccccc1`, the Potency entry in assay [1], in assay [2], in assay [4] and in assay [5] was “inactive” throughout. In addition, the compound was called inactive in assay [3].

For the compound `CCCC(CCC)(C(=O)OCC)C(=O)OCC`, the Potency entry in assay [1], in assay [2], in assay [4] and in assay [5] was “inactive” in each case. Moreover, the outcome in assay [3] was inactive.

With `CCN(CC)CCNC(=O)COc1ccc(Cl)cc1`, the Potency entry in assay [1], in assay [2], in assay [4] and in assay [5] was “inactive” in each case. Besides, the call in assay [3] was inactive.

As for `O=C(CCCl)NCc1ccccc1`, the Potency entry in assay [1], in assay [2], in assay [4] and in assay [5] was “inactive” throughout. Moreover, the call in assay [3] was inactive.

For `O=C1CCCc2ccccc21`, in assay [1], the Potency is 6.99 µM (active). For the same compound, the Potency result in assay [2], in assay [4] and in assay [5] was “inactive” each time. Also, the result in assay [3] was inactive.

Consider `CC(=O)O[C@H]1CC[C@@]2(C)C(=CC[C@@H]3[C@@H]2CC[C@]2(C)C(C(C)=O)=CC[C@@H]32)C1`, for which the Potency result in assay [1], in assay [2], in assay [4] and in assay [5] was “inactive” each time. Besides, in assay [3], the compound was called inactive.

Take `CCOC(=O)NCCC[Si](OCC)(OCC)OCC`: the Potency entry in assay [1], in assay [2], in assay [4] and in assay [5] was “inactive” in each case. In addition, the compound was classed as inactive in assay [3].

With `CC1=CC(=O)CC(C)(C)C1=O`, the Potency entry in assay [1], in assay [2], in assay [4] and in assay [5] was “inactive” throughout. For the same compound, the compound was classed as inactive in assay [3].

Regarding `CCCOCCC`, the Potency result in assay [1], in assay [2], in assay [4] and in assay [5] was “inactive” throughout. The call in assay [3] was inactive.

For `CCCCN1C[C@H](O)[C@@H](O)[C@H](O)[C@H]1CO`, the Potency result in assay [1], in assay [2], in assay [4] and in assay [5] was “inactive” each time. Also, in assay [3], the outcome was inactive.

Take `COc1ccc(Nc2ccc(OC)cc2)cc1`: the Potency entry in assay [1], in assay [2] and in assay [4] was “inactive” each time. For the same compound, in assay [3], the compound was classed as inactive. The Potency in assay [5] was 4.94 µM (active).
